An excerpt weighted towards active compounds, which were near 3.7% of everything screened.
Autofluor counter: compound fluorescence in toxin protease inhibitor counterscreen | compound autofluorescence counterscreen, microsphere flow cytometry; active compounds read high | fluorescence intensity (concentration not given with the values) | 360,000 tested, 3.1% active | AID 624483; in the data active = fluorescence intensity above about 16000; inconclusive = no clear call, values can overlap the other calls
Vc quorum ag-1: inducers of Vibrio cholerae quorum light production without autoinducers, primary screen, BH1578 luxS cqsA deficient, single point | V. cholerae BH1578 lux reporter, luminescence, 6 h | activation, % at 18.7 µM | 350,000 tested, 0.16% active | AID 588436, 2011; in the data active = activation mostly above about 9.7%, no sharp cut-off; inconclusive = no clear call, values can overlap the other calls; inactive = mostly below about 3.7%
BoNT-A LC inh2: BoNT/A light chain protease inhibitors, primary screen, biochemical, flow cytometry, MLPCN library; Botulinum neurotoxin type A light chain protease (Clostridium botulinum A str. ATCC 3502); multiplex microsphere protease substrate cleavage; inhibition, % at 10 µM; 360,000 tested, 0.17% active; note: plate controls were buffer without enzyme for full effect and enzyme alone for no effect
Anthrax LF prot: Bacillus anthracis LF protease inhibitors, primary screen, biochemical, multiplex microsphere, MLPCN library; Lethal factor (Bacillus anthracis), P15917; multiplex microsphere protease cleavage assay; inhibition, % at 10 µM; 360,000 tested, 0.12% active; note: plate controls were buffer without enzyme for full effect and enzyme alone for no effect
BJeLR lethal: MLPCN primary cell-based screen for lethality selective to Ras in HRASV12 cells; BJeLR (HRASV12) viability, CellTiter-Glo ATP luminescence, 48 h; inhibition, % (no concentration beside the values); 300,000 tested, 0.17% active; in the data active = inhibition above about 50%; inconclusive = no clear call, values can overlap the other calls
BoNT-F LC inh: BoNT/F light chain protease inhibitors, primary screen, biochemical, flow cytometry, MLPCN library | 360,000 tested, 0.22% active | inhibition, % at 10 µM | Multiplex microsphere protease cleavage assay; in the data active = inhibition above about 35%, passing the limit was not always enough; inconclusive = no clear call, values can overlap the other calls; note: plate controls were buffer without enzyme for full effect and enzyme alone for no effect
Vc quorum ag-2: V. cholerae lux activation without autoinducers – BH1578 luxS cqsA deficient, cherry-pick, plate reader, dose response | shares compounds with Vc quorum ag-1 | AID 602243, 2012 | 620 tested, under 10 active | V. cholerae BH1578 lux reporter, luminescence, 6 h | activation, % at 50 µM; call rule not given here
Active calls of the source: *; i = inactive; ? = inconclusive; · = not tested or not shown. Cut-off read from the data, not from the text of the source, unless noted: active = inhibition above about 30%; inconclusive = no clear call, values can overlap the other calls; inactive = below that.

SMILES	Autofluor counter	Vc quorum ag-1	BoNT-A LC inh2	Anthrax LF prot	BJeLR lethal	BoNT-F LC inh	Vc quorum ag-2
COc1cc(C(N)=O)cc(Br)c1OC	2950	25*	0	1	4	4	0
CC1=C(C(=O)N2CCCCCC2)CC(CC(=O)NC2CCCCC2)C(=O)N1Cc1ccc(F)cc1 (configuration not stated)	6484	·	-1	-6	·	1	·
Cc1ccc(N2C(=O)C(CN(C)C)C2c2ccccc2)cc1 (configuration not stated)	·	17*	·	·	15	·	2
CC(=O)NC(C)(c1ccccc1)c1nc(-c2ccc(F)c(Cl)c2)cs1 (configuration not stated)	3856	-1	0	0	·	0	·
O=C(CN1C(=O)CSC1=O)NC1CCCCC1	7404	17*	2	-4	-14	12	3
NS(=O)(=O)c1ccc(CCNc2nn3c(-c4cccc(OC(F)(F)F)c4)cnc3s2)cc1	3874	0	-1	1	·	-7	·
O=C(Nc1ccc2oc(-c3ccncc3)nc2c1)c1cccs1	3262	·	0	1	-5	9	·
O=C(c1cc(-c2cccs2)nn1-c1ccccc1)N1CCN(S(=O)(=O)c2ccccc2)CC1	6621	14	-2	1	-6	0	0
O=S(=O)(Cc1ccc(Cl)cc1)N1CCN(Cc2ccccc2)CC1	11054	122*	0	-3	·	-3	0
CCC1Nc2ncnc(N3CCN(c4ccccc4)CC3)c2N(Cc2ccccc2)C1=O (configuration not stated)	3011	6	0	-1	·	-2	0
CC1=C(C(=O)N2CCCCCC2)CC(CC(=O)NCCN2CCOCC2)C(=O)N1Cc1ccccc1 (configuration not stated)	5696	·	0	3	·	-6	·
COc1ccc(NC(=O)COc2cccc3c2CCNC3=O)cc1	?	27*	3	-1	0	9	3
O=C(COC(=O)CCS(=O)(=O)c1ccccc1)NNC(=O)c1ccc([N+](=O)[O-])cc1	3462	i	0	-4	·	-3	·
Cc1ccc(C)c(S(=O)(=O)Nc2ccc(-n3cnnn3)cc2)c1	2828	37*	0	-14	·	-9	0
Cc1ccc(OCCCC(=O)N(C)CC(=O)Nc2ccccc2Cl)cc1	6538	12	0	7	-10	2	0
CCN(CC(=O)Nc1ccccc1C(F)(F)F)C(=O)CN1C(=O)NC(C)(c2ccc3ccccc3c2)C1=O (configuration not stated)	3453	21*	0	3	·	-12	0
Cc1cccc(Cc2cccc(C)c2O)c1O	3937	0	0	0	·	-10	·
O=C(NCC(F)(F)F)c1ccc2sc([C@@H]3O[C@H](CO)[C@H](O)[C@H](O)[C@H]3O)nc2c1	2879	0	0	-2	·	-1	·
O=C(O)c1cccc(Nc2ncnc3c2cnn3-c2ccccc2)c1	3182	17*	0	-4	-2	-6	0
COCCNc1nc2c(c(=O)n(Cc3ccc(OC)cc3)c(=O)n2C)n1C	22936*	14	-1	-3	2	-2	0
COc1cc(NC(=O)C2=C(C)OCCS2)c(Cl)cc1C(=O)NCCN(C)C	3260	34*	-1	-4	-3	-1	1
C[C@@H]1COc2cc(N3CCC[C@H]3CO)ccc2S(=O)(=O)N1	5987	·	1	-2	·	-4	·
COC(=O)c1c(C)oc2ccc(OC(=O)N3CCOCC3)cc12	4590	i	0	-3	5	12	·
Fc1cccc(Cc2c(-c3ccco3)nc3c(Cl)cc(C(F)(F)F)cn23)c1	5987	·	1	-9	·	7	·
Cc1[nH]c2ccc3c(ncn3CCC#N)c2c1C	15721	14	2	1	10	-2	1
SMILES	Autofluor counter	Vc quorum ag-1	BoNT-A LC inh2	Anthrax LF prot	BJeLR lethal	BoNT-F LC inh	Vc quorum ag-2
COc1ccc(Nc2nc(-c3cccc([N+](=O)[O-])c3)nc3ccccc23)c(OC)c1	2211	0	0	1	3	-11	·
O=c1[nH]c(=O)n2ncnc2[nH]1	2878	-3	0	-2	·	-10	·
O=C(CCSc1ccc(Cl)cc1)c1ccco1	3014	0	-5	-7	-4	-9	·
CCOc1cnc(-c2ccc(OC)cc2)o1	2483	i	0	-2	3	-11	·
CCCCNC(=O)Nc1cc(C)on1	20643*	14	-3	0	-15	-6	0
CC12CC3CC(C)(C1)CC(C(=O)NC1=NCCS1)(C3)C2	6178	1	-2	-5	2	-17	·
O=C(/C=C/c1ccccc1)N1CCN(C(=O)c2ccco2)CC1	8132	-1	0	2	-19	0	·
C/C(N)=C(/C#N)C(=O)CSc1cc(Cl)ccc1Cl	2072	0	0	-4	-1	-3	·
CC(C)(C)c1ccc(C(=O)OCC(=O)NC2CC2)cc1	6965	26	-3	0	·	-3	18
CN(C)CCNc1ncnc2c1ncn2[C@H]1CN(Cc2ccc(Cl)cc2)C[C@@H](CO)O1	3482	i	0	-2	·	-1	·
OC[C@H]1O[C@@H](c2nc(-c3ccc(Br)cc3)no2)C[C@@H]1O	3694	i	1	-1	·	-1	·
CCCNC(=O)C1(C)CCN(C(=O)COc2ccc(Cl)cc2Cl)C1 (configuration not stated)	4210	i	0	-2	·	-8	·
COc1cc(-c2nn3c(-c4ccccc4)nnc3s2)cc(OC)c1OC	·	0	·	·	·	·	·
Cc1ccc(F)c(S(=O)(=O)NC(=O)C2(C)CCN2C(=O)CC(c2ccccc2)c2ccccc2)c1 (configuration not stated)	3514	i	0	-1	·	-4	·
O=C(Cn1ccc(=O)[nH]c1=O)c1ccc([N+](=O)[O-])o1	3066	i	0	-7	·	-1	·
COC(=O)c1cc(NC(=O)C2CC=CCC2C(=O)O)cc(C(=O)OC)c1 (configuration not stated)	9959	7.6*	-1	-2	4	-1	1
COc1ccc(NC(=O)C2(C)CCN2C2Cc3ccccc3C2)cc1OC (configuration not stated)	3453	i	0	-4	·	-2	·
CCOC(=O)c1c(C)[nH]c(C(=O)COC(=O)C2(C)CC2(Cl)Cl)c1C (configuration not stated)	23186*	12	0	-1	4	-1	0
Cc1cc(C(=O)OCC(=O)Nc2ccccc2F)c(C)o1	·	57*	·	·	15	·	15

Bioassay records (PubChem BioAssay)
